Test results reported in PubChem BioAssay (NCI).
About 79,000 compounds went through this panel and 15% of them were active in at least one assay; those are over-represented in the sample as a whole. A number with no mark means an inactive call. Activity calls are given as the source filed them. Cut-off read from the data, not from the text of the source: active = growth inhibition above about 70%; inactive = the rest.

Experiment: NCI Yeast Anticancer Drug Screen. Data for the mgt1 strain (AID 153)
Settings: S. cerevisiae mgt1 mutant growth inhibition, hits give high values
Protocol: Growth inhibition of yeast strains with defined genetic alterations is measured as a screen for potential anti-cancer activity. Selected strains with alterations in DNA damage repair or cell cycle control were exposed to compounds and growth inhibition was measured relative to vehicle treated controls. The strain used in this assay is mgt1

**Q.** Which growth inhibition (at 1.2 µM) does the source give for `COC1=CC(=O)C2C(C1=O)C(c1ccc(Cl)cc1)[C@@H]2C` (stereo not given in full) here?
**A.** 21%

**Q.** What about the growth inhibition (at 3.7 µM) of the same molecule?
**A.** 30%

**Q.** And the growth inhibition (at 11.0 µM)?
**A.** 99% (active)

**Q.** And the growth inhibition (at 33.0 µM)?
**A.** 99% (active)

**Q.** And the growth inhibition (at 100.0 µM)?
**A.** 99% (active)

**Q.** What does the source list for `Clc1ccc(SC(/C=C/NNC2=NC(c3ccccc3)C(c3ccccc3)=NN2)c2ccccc2)cc1` (stereo not given)?
**A.** growth inhibition (at 1.2 µM): -5%; growth inhibition (at 3.7 µM): 8%; growth inhibition (at 11.0 µM): -11%; growth inhibition (at 33.0 µM): 8%; growth inhibition (at 100.0 µM): 85% (active)

**Q.** What does the source list for `COc1cc(/C=C2\CCc3ccccc3C2=O)cc(OC)c1OC`?
**A.** growth inhibition (at 1.2 µM): -9%; growth inhibition (at 3.7 µM): -14%; growth inhibition (at 11.0 µM): -45%; growth inhibition (at 33.0 µM): 6%; growth inhibition (at 100.0 µM): 73% (active)

**Q.** For `C=C(CN(C)C)C(=O)c1cc(C)ccc1C`, which growth inhibition (at 1.2 µM) is on record?
**A.** 2%

**Q.** What about the growth inhibition (at 3.7 µM) of the same molecule?
**A.** 19%

**Q.** What about the growth inhibition (at 11.0 µM) of the same molecule?
**A.** 80% (active)

**Q.** What about the growth inhibition (at 33.0 µM) of the same molecule?
**A.** 99% (active)

**Q.** And the growth inhibition (at 100.0 µM)?
**A.** 99% (active)

**Q.** For `COc1cc(CC2CC(c3ccc4c(c3)OCO4)OC2=O)cc(OC)c1OC` (stereo not given), which growth inhibition (at 1.2 µM) is on record?
**A.** -1%

**Q.** And the growth inhibition (at 3.7 µM)?
**A.** 1%

**Q.** And the growth inhibition (at 11.0 µM)?
**A.** 1%

**Q.** What about the growth inhibition (at 33.0 µM) of the same molecule?
**A.** 1%

**Q.** And the growth inhibition (at 100.0 µM)?
**A.** 6%

**Q.** For `c1ccc(-c2ccnc3c2ccc2c(-c4ccccc4)ccnc23)cc1`, which growth inhibition (at 1.2 µM) is on record?
**A.** 10%

**Q.** And the growth inhibition (at 3.7 µM)?
**A.** -9%

**Q.** And the growth inhibition (at 11.0 µM)?
**A.** 63%

**Q.** And the growth inhibition (at 33.0 µM)?
**A.** 98% (active)

**Q.** What about the growth inhibition (at 100.0 µM) of the same molecule?
**A.** 97% (active)

**Q.** What does the source list for `CC1=NN(c2cccc(Cl)c2)C(=O)C1`?
**A.** growth inhibition (at 1.2 µM): -21%; growth inhibition (at 3.7 µM): -44%; growth inhibition (at 11.0 µM): -40%; growth inhibition (at 33.0 µM): 8%; growth inhibition (at 100.0 µM): 63%

**Q.** With `COC(=O)c1ccc(CCC2=CC(=O)C(Br)=CC2=O)cc1` as the molecule, how does the growth inhibition (at 1.2 µM) read?
**A.** -6%

**Q.** And the growth inhibition (at 3.7 µM)?
**A.** -1%

**Q.** What about the growth inhibition (at 11.0 µM) of the same molecule?
**A.** -4%

**Q.** What about the growth inhibition (at 33.0 µM) of the same molecule?
**A.** -7%

**Q.** And the growth inhibition (at 100.0 µM)?
**A.** 24%
